Data from PubChem BioAssay (NCATS).
Results filed as inconclusive are left out. Active and inactive are the calls of the source. Calls come from the whole dose curve; as a rule, active = well fitted curve in the direction sought with a large enough effect; inconclusive = small, poorly fitted or top-dose-only effect, or another doubt; inactive = no such curve, though single readings can be large; an effect the other way counts as inactive or inconclusive. Where a SMILES comes first, the peptide text is derived from it.

How the values were obtained:
CRL-7250 = normal cell line; test: Cytotoxic Profiling of Annotated Libraries Using Quantitative High-Throughput Screening (AID 1296008); settings: Five cell lines viability, CellTiter-Glo ATP luminescence, 48-72 h; max response: active compounds read low; note: nearly all actives have a fitted effect of over 60% in size; note: potency is the fitted concentration of half-maximal effect; for max response: % is set by controls: 0 for no effect and ±100 for the full control effect
Procedure, shortened: (§1)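 Cytotoxicity was measured as CellTiter-Glo ATP luminescence, read after 10 min at room temperature. Compound treatment of the cells lasted 48 or 72 hr at 37 degrees Celsius in a qHTS format.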

HEK293 = test: as above; settings: Five cell lines viability, CellTiter-Glo ATP luminescence, 48-72 h; max response: active compounds read low
Procedure, shortened: as §1

HaCat [1] = test: as above; settings: Five cell lines viability, CellTiter-Glo ATP luminescence, 48-72 h; max response: active compounds read low
Procedure, shortened: as §1

KB-3-1 = test: as above; settings: Five cell lines viability, CellTiter-Glo ATP luminescence, 48-72 h; max response: active compounds read low
Procedure, shortened: as §1

NIH3T3 [2] = test: as above; settings: Five cell lines viability, CellTiter-Glo ATP luminescence, 48-72 h; max response: active compounds read low
Procedure, shortened: as §1

NIH3T3 [3] = test: qHTS assay to identify novel small-molecules to repurpose for Merkel cell carcinoma treatment (AID 1296009); settings: MCC and control cell lines, CellTiter-Glo viability, 72 h; at 44.8 µM (top of the series) unless noted; note: nearly all actives have a fitted effect of over 60% in size
Procedure, shortened: (§2)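 Cell viability measured by CellTiter-Glo following 72 hr compound treatment at 37 degree celsius, with NPC and MIPE libraries tested in 8- and 11-point concentration series.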

C33A = test: Primary qHTS to identify gynecologic anti-cancer compounds using libraries of approved drugs and bioactive compounds (AID 1345084); settings: Gynecologic cancer cell panel viability, ATPlite luminescence, 48 h; series mostly up to 57.5 µM; note: % is set by controls: 0 for no effect and ±100 for the full control effect; nearly all actives have a fitted effect of over 55% in size
Procedure, shortened: (§3)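 Cytotoxicity screen measuring ATP content by luciferase luminescence. Each compound is applied at five concentrations for 48 h at 37 C with 5% CO2.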

CAOV3 = test: as above; settings: Gynecologic cancer cell panel viability, ATPlite luminescence, 48 h; series mostly up to 57.5 µM
Procedure, shortened: as §3

CASKI = test: as above; settings: Gynecologic cancer cell panel viability, ATPlite luminescence, 48 h; series mostly up to 57.5 µM
Procedure, shortened: as §3

Es-2 = test: as above; settings: Gynecologic cancer cell panel viability, ATPlite luminescence, 48 h; series mostly up to 57.5 µM
Procedure, shortened: as §3

HeLa = test: as above; settings: Gynecologic cancer cell panel viability, ATPlite luminescence, 48 h; series mostly up to 57.5 µM
Procedure, shortened: as §3

Hek293T = test: as above; settings: Gynecologic cancer cell panel viability, ATPlite luminescence, 48 h, control line for the selectivity index; series mostly up to 57.5 µM
Procedure, shortened: as §3

JEG-3 = test: as above; settings: Gynecologic cancer cell panel viability, ATPlite luminescence, 48 h; series mostly up to 57.5 µM
Procedure, shortened: as §3

PA-1 = test: as above; settings: Gynecologic cancer cell panel viability, ATPlite luminescence, 48 h; series mostly up to 57.5 µM
Procedure, shortened: as §3

OV90 = test: as above; settings: Gynecologic cancer cell panel viability, ATPlite luminescence, 48 h; series mostly up to 57.5 µM
Procedure, shortened: as §3

HACAT [4] = test: qHTS assay to identify novel small-molecules to repurpose for Merkel cell carcinoma treatment (AID 1296009); settings: MCC and control cell lines, CellTiter-Glo viability, 72 h; at 44.8 µM (top of the series) unless noted; note: nearly all actives have a fitted effect of over 60% in size
Procedure, shortened: as §2

COc1ccc(CCC(=O)c2c(O)cc(O[C@@H]3O[C@H](CO)[C@@H](O)[C@H](O)[C@H]3O[C@@H]3O[C@@H](C)[C@H](O)[C@@H](O)[C@H]3O)cc2O)cc1O
inactive: max response (CRL-7250) -2.32% | max response (HEK293) 0.838% | max response (HaCat [1]) 4.19% | outcome (KB-3-1) | outcome (NIH3T3 [2]) | outcome (NIH3T3 [3]) | Potency (C33A) | Potency (CAOV3) | outcome (CASKI) | Potency (Es-2) | Potency (HeLa) | Potency (Hek293T) | Potency (JEG-3) | Potency (PA-1)

O=C(O)c1ccnc2cc(-c3nc4ccccc4n3CCN3CCCCC3)sc12
inactive: max response (CRL-7250) 1.05% | max response (HEK293) 2.48% | max response (HaCat [1]) -0.587% | max response (KB-3-1) 2.06% | outcome (NIH3T3 [2]) | outcome (NIH3T3 [3]) | Potency (C33A) | Potency (CAOV3) | outcome (CASKI) | Potency (Es-2) | Potency (HeLa) | Potency (Hek293T) | Potency (JEG-3) | Potency (OV90) | Potency (PA-1)

CC1=C2C3OC(=O)C(C)C3(O)CCC2(C)CCC1 (stereo unspecified)
inactive: max response (CRL-7250) 4.24% | max response (HEK293) 2.89% | max response (HaCat [1]) 0.93% | max response (KB-3-1) 2.02% | outcome (NIH3T3 [2]) | outcome (NIH3T3 [3]) | Potency (C33A) | Potency (CAOV3) | outcome (CASKI) | Potency (Es-2) | Potency (HeLa) | Potency (Hek293T) | Potency (JEG-3) | Potency (OV90) | Potency (PA-1)

COC(=O)c1cc(OC)cc(OC)c1C(=O)c1c(OC)cc2c(c1O)C1CCC(O)C(C)(O2)O1 (stereo unspecified)
inactive: outcome (CRL-7250) | outcome (HaCat [1]) | outcome (KB-3-1) | outcome (NIH3T3 [2]) | outcome (HACAT [4]) inactive [at 17.4 µM] | outcome (NIH3T3 [3]) inactive [at 17.4 µM] | Potency (C33A) | Potency (CAOV3) | outcome (CASKI) | Potency (Es-2) | Potency (HeLa) | Potency (Hek293T) | Potency (JEG-3) | Potency (OV90) | Potency (PA-1)

O=C(O)C(Cc1ccccc1)NC(=O)C1CCCN1 (stereo not drawn) (H-Pro-Phe-OH; configuration not given here)
inactive: max response (CRL-7250) -5.01% | max response (HEK293) 0.403% | max response (HaCat [1]) -6.92% | outcome (KB-3-1) | outcome (NIH3T3 [2]) | Potency (C33A) | Potency (CAOV3) | outcome (CASKI) | Potency (Es-2) | Potency (HeLa) | Potency (Hek293T) | Potency (JEG-3) | Potency (OV90) | Potency (PA-1)

COc1cc(C(C)=O)ccc1O[C@@H]1O[C@H](CO[C@@H]2OC[C@@H](O)[C@H](O)[C@H]2O)[C@@H](O)[C@H](O)[C@H]1O
inactive: max response (CRL-7250) 0.428% | max response (HEK293) -0.597% | max response (HaCat [1]) -2.37% | max response (KB-3-1) 7.17% | outcome (NIH3T3 [2]) | outcome (NIH3T3 [3]) inactive [at 17.4 µM] | Potency (C33A) | Potency (CAOV3) | outcome (CASKI) | Potency (HeLa) | Potency (Hek293T) | Potency (JEG-3) | Potency (OV90) | Potency (PA-1)

COc1cc2c(cc1OC)N1C(=O)C[C@@]34C=CC[N@+]5([O-])CC[C@H]2[C@H](CC3)[C@@]145
inactive: max response (CRL-7250) -5.36% | max response (HEK293) -9.63% | max response (HaCat [1]) -4.24% | max response (KB-3-1) 1.95% | outcome (NIH3T3 [2]) | outcome (NIH3T3 [3]) | Potency (C33A) | outcome (CASKI) | Potency (Es-2) | Potency (HeLa) | Potency (Hek293T) | Potency (JEG-3) | Potency (OV90) | Potency (PA-1)

FC(F)(F)c1nnc2c(Sc3ccccc3)nc3ccc(Cl)cc3n12
active: Potency (CRL-7250) 3.66 µM | Potency (HEK293) 5.8 µM | Potency (HaCat [1]) 4.61 µM | Potency (KB-3-1) 5.17 µM
inactive: outcome (NIH3T3 [2]) | outcome (NIH3T3 [3]) | Potency (C33A) | outcome (CASKI) | Potency (HeLa) | Potency (Hek293T) | Potency (JEG-3) | Potency (OV90) | Potency (PA-1)

CCCCS(=O)(=O)NC(Cc1ccc(OCCCCC2CCNCC2)cc1)C(=O)O (stereo unspecified)
inactive: max response (CRL-7250) -1.48% | max response (HEK293) -14% | max response (HaCat [1]) 4.29% | max response (KB-3-1) 0.365% | outcome (NIH3T3 [2]) | outcome (NIH3T3 [3]) | Potency (C33A) | outcome (CASKI) | Potency (Es-2) | Potency (HeLa) | Potency (Hek293T) | Potency (JEG-3) | Potency (OV90) | Potency (PA-1)

CC1(C)CC[C@]2(C(=O)O)CC[C@]3(C)C(=CCC4[C@@]5(C)C[C@@H](O)[C@H](O)[C@](C)(CO)C5CC[C@]43C)[C@@H]2[C@@H]1O (stereo partly specified)
inactive: outcome (CRL-7250) | max response (HaCat [1]) 1.54% | max response (KB-3-1) -5.13% | outcome (NIH3T3 [2]) | outcome (NIH3T3 [3]) inactive [at 17.4 µM] | outcome (CASKI) | Potency (Hek293T) | Potency (OV90)
active: Potency (HEK293) 7.96 µM

CC1(C)CC[C@]2(C(=O)O[C@@H]3O[C@H](CO[C@@H]4O[C@H](CO)[C@@H](O)[C@H](O)[C@H]4O)[C@@H](O)[C@H](O[C@@H]4O[C@H](CO)[C@@H](O)[C@H](O)[C@H]4O)[C@H]3O)CC[C@]3(C)C(=CCC4[C@@]5(C)CC[C@H](O[C@@H]6OC[C@@H](O)[C@H](O)[C@H]6O)[C@@](C)(C(=O)O)C5CC[C@]43C)[C@@H]2C1 (stereo partly specified)
inactive: outcome (CRL-7250) | max response (HEK293) -19.5% | max response (HaCat [1]) -27.8% | outcome (KB-3-1) | outcome (NIH3T3 [2]) | activity change, negative = cytotoxicity (C33A) 0.217% [at 11.6 µM] | activity change, negative = cytotoxicity (CAOV3) 15.5% [at 11.6 µM] | activity change, negative = cytotoxicity (CASKI) 9.7% [at 11.6 µM] | activity change, negative = cytotoxicity (Es-2) -1.43% [at 11.6 µM] | activity change, negative = cytotoxicity (HeLa) 13.2% [at 11.6 µM] | activity change, negative = cytotoxicity (Hek293T) 2.76% [at 11.6 µM] | activity change, negative = cytotoxicity (JEG-3) 2.05% [at 11.6 µM] | activity change, negative = cytotoxicity (OV90) 1.75% [at 11.6 µM] | activity change, negative = cytotoxicity (PA-1) 0.621% [at 11.6 µM]
